Compound activity from PubChem.
GAA inhib: blocks human lysosomal alpha-glucosidase; 200,000 compounds, 0.005% hits; Potency, µM (titrated, usually from 76.9 µM), for the others: at the highest dose activity change, negative = inhibition, hits mostly inhibitors; purified human GAA, 4-MU-alpha-glucoside fluorescence;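 also: potency is read from the fitted curve at half-maximal effect; plate controls were uninhibited enzyme wells for no effect and no-enzyme background for full effect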
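qHTS format, compound range up to 77 uM. Human lysosomal enzyme at 4 nM, 400 uM 4-MU glucoside substrate, pH 5.0, 20 min room temperature; fluorescence after alkaline stop gives activity normalized to controls.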
GAA glycogen: inhibitors or activators of human alpha-glucosidase glycogen cleavage; 300,000 compounds, 0.38% hits; recombinant GAA, glycogen substrate, Amplex Red glucose oxidase fluorescence; Potency, µM (highest dose often 76.4 µM), without a hit: top-dose activity change, negative = inhibition, actives largely listed as inhibitors; P10253;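 also: potency is read from the fitted curve at half-maximal effect; 0% = full enzyme reaction and -100% = no-enzyme basal signal; the screen sought inhibitors and activators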
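Recombinant human enzyme (4 nM); glycogen substrate; 37 C, 40 min, pH 5.0. Readout: coupled glucose oxidase/Amplex Red fluorescence.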
N370S GC mod: inhibitors or activators of N370S glucocerebrosidase for Gaucher disease; N370S GC spleen homogenate, 4MU-glucoside fluorescence; Potency, µM (titrated, usually from 59.4 µM), inactives show top-dose activity change, negative = inhibition, usual class: inhibitors; 330,000 compounds, 0.092% hits;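 also: potency is read from the fitted curve at half-maximal effect; 0% = full enzyme activity and -100% = no enzyme basal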
GLA inh pH 4.5: inhibitors of human alpha-galactosidase A at pH 4.5. P06280. 230,000 tested, under 10 active. AID 1467. activity change, negative = inhibition, % at 105 µM. purified enzyme, 4-MU-alpha-Gal fluorescence, pH 4.5;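 also: 0% = full activity with enzyme and -100% = basal without enzyme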
Target sequence (P06280 whole entry, looked up): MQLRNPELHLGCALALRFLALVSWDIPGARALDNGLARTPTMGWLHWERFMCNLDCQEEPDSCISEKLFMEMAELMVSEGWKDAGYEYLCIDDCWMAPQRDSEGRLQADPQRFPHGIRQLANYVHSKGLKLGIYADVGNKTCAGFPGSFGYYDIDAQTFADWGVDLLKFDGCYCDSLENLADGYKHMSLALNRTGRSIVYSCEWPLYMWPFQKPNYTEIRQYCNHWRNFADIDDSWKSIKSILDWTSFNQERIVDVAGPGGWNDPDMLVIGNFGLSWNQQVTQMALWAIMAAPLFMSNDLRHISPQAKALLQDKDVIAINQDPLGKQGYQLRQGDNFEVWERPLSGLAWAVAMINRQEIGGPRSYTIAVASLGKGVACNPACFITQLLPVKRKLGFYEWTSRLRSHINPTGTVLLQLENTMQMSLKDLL
GAA spleen mod: inhibits or activates alpha-glucosidase in human spleen homogenate; Potency, µM (series often up to 79.9 µM), without a hit: top-dose activity change, negative = inhibition, most hits filed as inhibitors; AID 2112; human spleen homogenate, 4-MU-alpha-glucoside fluorescence; 240,000 compounds, 0.006% hits; P10253;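 also: potency is read from the fitted curve at half-maximal effect; 0% = enzyme with vehicle and -100% = no enzyme basal signal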
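Human spleen homogenate (1 ug) incubated with compounds and 1 mM 4-methylumbelliferyl-alpha-D-glucopyranoside in pH 5.0 citrate/phosphate buffer, 37 C, 40 min. Stopped at pH 10; 4-MU fluorescence (Ex 365/Em 440 nm); AC50 by Hill fit.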
aGal spleen mod: inhibitors or activators of human alpha-galactosidase in spleen homogenate | P06280 | human spleen homogenate, 4MU-alpha-Gal fluorescence, 40 min | Potency, µM (highest dose often 80 µM), for the others: top-dose activity change, negative = inhibition, usual class: inhibitors | 240,000 compounds, 0.008% hits | AID 2107;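 also: potency is read from the fitted curve at half-maximal effect; 0% = enzyme with vehicle and -100% = no enzyme basal signal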
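Human spleen homogenate (1 ug) was the enzyme source, with 4-methylumbelliferyl-alpha-D-galactopyranoside (1 mM final) in pH 5.0 citrate buffer with 0.01% Tween-20. Compounds were titrated; after 40 min at 37C, NaOH/glycine stop, 4-MU fluorescence read; AC50 from Hill fits.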
An asterisk follows results filed as active; [ ] = remark or other dose. Hits are enriched below; roughly 0.41% of the tested compounds scored in any of these assays. Calls follow the shape of the dose curve; as a rule, active = well fitted curve in the direction sought with a large enough effect; inconclusive = small, poorly fitted or top-dose-only effect, or another doubt; inactive = no such curve, though single readings can be large; an effect the other way counts as inactive or inconclusive.

What do the screens show for `C=CCn1c2ccccc2c2nnc(SCC(=O)NC(C(=O)OC)C(C)C)nc21` (configuration not stated)?
GAA inhib: -2.6%; GAA glycogen: 3.2%; N370S GC mod: 8.5%; GLA inh pH 4.5: 4.4; GAA spleen mod: -16.6%; aGal spleen mod: 39.8µM*

What do the screens show for `Oc1ccccc1Nc1nc(NCc2ccco2)c2ccccc2n1`?
GAA glycogen: 11.2µM*; N370S GC mod: inconclusive; GLA inh pH 4.5: -10.8; GAA spleen mod: -11.3%; aGal spleen mod: 3.3%

What do the screens show for `N#Cc1ccc2c(c1)C[C@]1(c3ccsc3)Oc3c(c(=O)oc4ccccc34)C2O1`?
GAA glycogen: -7.6%[15.3 µM]; N370S GC mod: -10.7%[12.8 µM]

How did CCSC[C@H](NC(=O)[C@H](C)N)C(=O)N[C@@H](CC(=O)O)C(=O)N[C@H](C(=O)N[C@@H](C)C(=O)N[C@H](C(=O)N[C@@H](CSCC)C(=O)N[C@H](C(=O)N[C@H](C(=O)N[C@@H](Cc1cnc[nH]1)C(=O)N[C@@H](CCCNC(=N)N)C(=O)N[C@@H](CC(C)C)C(=O)N[C@@H](C)C(=O)NCC(=O)N[C@@H](CC(C)C)C(=O)N[C@@H](CC(C)C)C(=O)N[C@@H](CO)C(=O)N[C@@H](CCCNC(=N)N)C(=O)N[C@@H](CO)C(=O)NCC(=O)NCC(=O)N[C@H](C(=O)N[C@H](C(=O)N[C@@H](CCCCN)C(=O)N[C@@H](CC(N)=O)C(=O)N[C@@H](CC(N)=O)C(=O)N[C@@H](Cc1ccccc1)C(=O)N[C@H](C(=O)N1CCC[C@H]1C(=O)N[C@H](C(=O)N[C@@H](CC(N)=O)C(=O)N[C@H](C(=O)NCC(=O)N[C@@H](CO)C(=O)N[C@@H](CCCCN)C(=O)N[C@@H](C)C(=O)N[C@@H](Cc1ccccc1)C(N)=O)C(C)C)[C@@H](C)O)C(C)C)C(C)C)C(C)C)[C@@H](C)O)C(C)C)[C@@H](C)O)[C@@H](C)O do in these assays?
N370S GC mod: 3.2%; GAA spleen mod: 2.4%; aGal spleen mod: 5.5%

How did Nc1nonc1N/N=C\c1ccccc1 do in these assays?
GAA glycogen: -24.1%; N370S GC mod: -9.6%; GLA inh pH 4.5: 2.9; GAA spleen mod: 0.2%; aGal spleen mod: -3.3%

What do the screens show for `CCCCCN1C(C(=O)c2ccccc2)=C(NC(=O)c2ccccc2Cl)c2ccccc2S1(=O)=O`?
GAA glycogen: -0.5%[76.3 µM]

What do the screens show for `COc1cc(/C=N\Nc2nc3ccccc3[nH]2)cc(OC)c1OC`?
GAA inhib: 0.0%; GAA glycogen: 15.7µM*; N370S GC mod: -1.6%; GLA inh pH 4.5: 0.6; GAA spleen mod: 4.7%; aGal spleen mod: 4.7%

Results for COc1ccc2ccccc2c1/C=N/Nc1cccc(C(=O)O)c1 ?
GAA glycogen: inconclusive; N370S GC mod: -6.7%

What do the screens show for `Fc1ccc(NC(=S)NCc2ccccc2)cc1`?
GAA glycogen: -10.5%[76.3 µM]; N370S GC mod: -1.3%

How did COc1ccc(-c2cc(-c3cc(OC)ccc3O)[nH]n2)cc1 do in these assays?
GAA inhib: -0.3%; GAA glycogen: 19.8µM*; N370S GC mod: -3.6%; GLA inh pH 4.5: 0.7; GAA spleen mod: 3.1%; aGal spleen mod: 4.0%

How did CCOC(=O)N1CCN(C(=O)Nc2sc3nc4n(c(=O)c3c2C)CCC(C)CC4)CC1 (configuration not stated) do in these assays?
GAA inhib: -10.4%; GAA glycogen: 31.6µM*; N370S GC mod: 4.4%; GLA inh pH 4.5: -9.5; GAA spleen mod: -4.1%; aGal spleen mod: 4.8%

How did OCCNc1nc(Nc2ccccc2)nc2ccccc12 do in these assays?
GAA inhib: -6.1%; GAA glycogen: 0.5%; N370S GC mod: 6.2%; GLA inh pH 4.5: -1.0; GAA spleen mod: -1.3%; aGal spleen mod: 4.5%

How did O=S1(=O)CC(O)C(NCc2ccco2)C1 (configuration not stated) do in these assays?
GAA inhib: 1.5%; GAA glycogen: 8.4%; N370S GC mod: 5.1%; GLA inh pH 4.5: -0.2; GAA spleen mod: 10.5%; aGal spleen mod: 3.3%

Results for COc1cc(/C=N/NC(=S)NCCN2CCOCC2)ccc1O ?
GAA inhib: 9.2%; GAA glycogen: 25.1µM*; N370S GC mod: inconclusive; GLA inh pH 4.5: 1.6; GAA spleen mod: -0.4%; aGal spleen mod: 12.2%

How did Oc1ccc(Nc2nc3ccccc3nc2Nc2ccc(O)cc2)cc1 do in these assays?
GAA inhib: -1.4%; GAA glycogen: 19.8µM*; N370S GC mod: 4.47µM*; GLA inh pH 4.5: -2.6; GAA spleen mod: -1.9%; aGal spleen mod: -7.1%

How did Cc1c(N=Cc2ccccn2)c(=O)n(-c2ccccc2)n1C do in these assays?
GAA inhib: -5.8%; GAA glycogen: 12.6µM*; N370S GC mod: 5.1%; GLA inh pH 4.5: 2.6; GAA spleen mod: -12.1%; aGal spleen mod: -4.5%
